Measurements from PubChem BioAssay AID1159580 (chemical genetic matrix, 2015).
In all, about 5,500 compounds went through this assay and about 2,000 (36%) were called active. Roughly 18% stayed inconclusive and do not appear here. Cut-off read from the data, not from the text of the source: active = normalized growth mostly below about 0.91 (no sharp cut-off); inconclusive = no clear call, values can overlap the other calls; inactive = mostly above about 0.92. The list shows a part of the results.

Assay: chemical genetic growth profiling, strain panel (AID 1159580);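 note: tested at 20 µM; growth read once vehicle control cultures reached saturation at 30 °C; 1 = growth at the plate median or of vehicle wells; lower values mean less growth of the strain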
Settings: S. cerevisiae deletion strains, growth OD

Measured: normalized growth

CC(C)(C)C(=O)N(Cc1cccnc1)Cc1ccc(Cl)cc1Cl
inactive: locus YAR019C, strain CDC15, stronger effect = lower value 0.998 | locus YBL105C, strain PKC1, stronger effect = lower value 0.988 | locus YBR135W, strain CKS1, stronger effect = lower value 1 | locus YBR136W, strain MEC1, stronger effect = lower value 0.986 | locus YBR160W, strain CDC28, stronger effect = lower value 0.995 | locus YDL017W, strain CDC7, stronger effect = lower value 0.992 | locus YDL028C, strain MPS1, stronger effect = lower value 0.992 | locus YDL101C, strain DUN1, stronger effect = lower value 0.985 | locus YDL108W, strain KIN28, stronger effect = lower value 0.982 | locus YDL132W, strain cdc53, stronger effect = lower value 0.997 | locus YDL214C, strain PRR2, stronger effect = lower value 0.914 | locus YDR052C, strain DBF4, stronger effect = lower value 0.993 | locus YDR054C, strain cdc34, stronger effect = lower value 0.991 | locus YDR226W, strain ADK1, stronger effect = lower value 1 | locus YDR477W, strain SNF1, stronger effect = lower value 0.948 | locus YER123W, strain YCK3, stronger effect = lower value 0.842 | locus YER133W, strain GLC7, stronger effect = lower value 0.948 | locus YFL009W, strain cdc4, stronger effect = lower value 0.998 | locus YFL029C, strain CAK1, stronger effect = lower value 0.996 | locus YFR003C, strain YPI1, stronger effect = lower value 0.993 | locus YFR019W, strain FAB1, stronger effect = lower value 0.9 | locus YFR028C, strain CDC14, stronger effect = lower value 1 | locus YGR040W, strain KSS1, stronger effect = lower value 0.928 | locus YGR052W, strain FMP48, stronger effect = lower value 1.01 | locus YGR092W, strain DBF2, stronger effect = lower value 0.936 | locus YHR030C, strain SLT2, stronger effect = lower value 1.07 | locus YHR079C, strain IRE1, stronger effect = lower value 1.01 | locus YHR082C, strain KSP1, stronger effect = lower value 1.02 | locus YHR205W, strain SCH9, stronger effect = lower value 0.935 | locus YIL147C, strain SLN1, stronger effect = lower value 0.983 | locus YJL095W, strain BCK1, stronger effect = lower value 1.04 | locus YJL128C, strain PBS2, stronger effect = lower value 0.96 | locus YJL157C, strain FAR1, stronger effect = lower value 0.909 | locus YJR016C, strain ILV3, stronger effect = lower value 0.998 | locus YJR066W, strain TOR1 (second series), stronger effect = lower value 0.909 | locus YJR066W, strain TOR1, stronger effect = lower value 0.995 | locus YKL048C, strain ELM1, stronger effect = lower value 0.973 | locus YKL067W, strain YNK1, stronger effect = lower value 0.938 | locus YKL101W, strain HSL1, stronger effect = lower value 0.943 | locus YKL193C, strain SDS22, stronger effect = lower value 0.995 | locus YKL203C, strain TOR2, stronger effect = lower value 0.99 | locus YLR113W, strain HOG1, stronger effect = lower value 1.02 | locus YLR133W, strain CKI1, stronger effect = lower value 0.952 | locus YLR403W, strain SFP1, stronger effect = lower value 0.913 | locus YML070W, strain DAK1, stronger effect = lower value 0.907 | locus YMR001C, strain CDC5, stronger effect = lower value 0.995 | locus YMR205C, strain PFK2 (second series), stronger effect = lower value 0.936 | locus YMR277W, strain FCP1, stronger effect = lower value 0.996 | locus YNL006W, strain LST8, stronger effect = lower value 1 | locus YNL020C, strain ARK1, stronger effect = lower value 0.934 | locus YNL161W, strain CBK1, stronger effect = lower value 0.997 | locus YNL183C, strain NPR1, stronger effect = lower value 1.02 | locus YNL207W, strain RIO2, stronger effect = lower value 1 | locus YNL222W, strain SSU72, stronger effect = lower value 0.993 | locus YNL307C, strain MCK1 (second series), stronger effect = lower value 0.963 | locus YOL078W, strain AVO1, stronger effect = lower value 1 | locus YOL136C, strain PFK27, stronger effect = lower value 0.919 | locus YOR061W, strain CKA2, stronger effect = lower value 0.906 | locus YOR119C, strain RIO1, stronger effect = lower value 0.988 | locus YOR231W, strain MKK1, stronger effect = lower value 1.02 | locus YOR329C, strain SCD5, stronger effect = lower value 0.996 | locus YPL031C, strain PHO85, stronger effect = lower value 0.925 | locus YPL153C, strain RAD53, stronger effect = lower value 0.917 | locus YPL204W, strain HRR25, stronger effect = lower value 0.927 | locus YPL209C, strain IPL1, stronger effect = lower value 0.989 | locus YPL256C, strain CLN2, stronger effect = lower value 1.02 | locus YPR025C, strain CCL1, stronger effect = lower value 0.995 | locus YPR106W, strain ISR1, stronger effect = lower value 0.992 | locus YPR111W, strain DBF20, stronger effect = lower value 0.997 | strain NNK1, stronger effect = lower value 0.993 | strain TSCII, stronger effect = lower value 0.996
